# About 83,000 compounds went through this panel and 20% of them were active in at least one assay; those are over-represented in the sample as a whole.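 Cells were grown in 96-well plates and exposed to the test compound at a single concentration for 48 hours; results are reported as percent growth, with values below 10 considered active.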 Values without a mark were called inactive. The source made the active and inactive calls.
# Assays:
# Experiment in all cases: NCI-60 one-dose screen, 48 h (100 = growth as untreated, 0 = no growth, -100 = all killed)
# DU-145 prostate = conditions: 10 µM
# K-562 leukemia = conditions: 10 µM
# MALME-3M melanoma = conditions: 10 µM
# MDA-MB-231 breast = conditions: 10 µM
# RXF 393 renal = conditions: 10 µM
# SF-268 CNS = conditions: 10 µM
# SF-295 CNS = conditions: 10 µM
# SF-539 CNS = conditions: 10 µM
# UACC-257 melanoma = conditions: 10 µM
# M14 melanoma = conditions: 10 µM
# HCT-15 colon = conditions: 10 µM
# HT29 colon = conditions: 10 µM
# SNB-75 CNS = conditions: 10 µM
# SNB-19 CNS = conditions: 10 µM
# U251 CNS = conditions: 10 µM
# PC-3 prostate = conditions: 10 µM
# SK-MEL-5 melanoma = conditions: 10 µM
# UACC-62 melanoma = conditions: 10 µM unless noted
# LOX IMVI melanoma = conditions: 10 µM
# SK-MEL-28 melanoma = conditions: 10 µM
SMILES,growth (DU-145 prostate),growth (K-562 leukemia),growth (MALME-3M melanoma),growth (MDA-MB-231 breast),growth (RXF 393 renal),growth (SF-268 CNS),growth (SF-295 CNS),growth (SF-539 CNS),growth (UACC-257 melanoma),growth (M14 melanoma),growth (HCT-15 colon),growth (HT29 colon),growth (SNB-75 CNS),growth (SNB-19 CNS),growth (U251 CNS),growth (PC-3 prostate),growth (SK-MEL-5 melanoma),growth (UACC-62 melanoma),growth (LOX IMVI melanoma),growth (SK-MEL-28 melanoma)
COc1ccccc1N=Nc1c(O)ccc2cc(S(=O)(=O)O)ccc12,111%,98.1%,109%,93.2%,104%,96.5%,94.2%,103%,95.8%,99.7%,107%,96.7%,69.6%,100%,99.5%,92.6%,103%,100%,100%,111%
NNc1ccccc1C(=O)O,121%,108%,168%,104%,114%,100%,114%,101%,103%,110%,99.1%,105%,89.4%,113%,107%,99.1%,103%,107%,101%,
CC(=O)OC1CC2C(C)(C)OC3CC(=O)OCC32C2CCC3(C)C(=CCC3c3ccoc3)C12C (centres undefined),92.5%,95.5%,85.2%,115%,105%,98.6%,107%,104%,72.7%,115%,108%,102%,97%,101%,107%,105%,92.5%,72.1%,98.4%,86.9%
CCOC(=O)CSc1c([N+](=O)[O-])ncn1C,105%,109%,80.4%,96.5%,103%,103%,102%,94.3%,94.6%,94.1%,93.7%,104%,98.4%,99.6%,97.9%,106%,96.2%,97.8%,97.7%,92.6%
COc1ccc(C)cc1OC,99.6%,92.9%,97%,107%,117%,98.4%,95.7%,109%,93.9%,115%,104%,108%,104%,107%,97.2%,105%,99.7%,99.5%,96.1%,115%
CCOC(=O)CNN,98.6%,79.5%,103%,107%,108%,103%,102%,108%,97%,107%,108%,105%,94.7%,100%,95.7%,99.3%,90.5%,103%,90.6%,115%
CCCCCCCCCCC(C)Br (centres undefined),113%,93.2%,104%,113%,103%,113%,94.9%,110%,101%,112%,104%,109%,97%,103%,103%,101%,102%,104%,94.3%,112%
Cc1c(O)cccc1O,124%,88.2%,156%,96.5%,77.7%,112%,98.2%,103%,108%,105%,116%,106%,99.1%,97.6%,98.7%,96.9%,106%,94.9%,106%,122%
CCCCC(CC)COC(C)=O (centres undefined),106%,95.1%,96.4%,106%,117%,96.6%,99.3%,92.1%,104%,102%,109%,111%,91.2%,106%,99.6%,97%,105%,103%,97.4%,108%
OCC(O)C(O)C(O)C(O)/C=N/O (centres undefined),108%,111%,110%,97.5%,98.9%,98%,105%,106%,62.3%,94.7%,105%,103%,96.1%,98.3%,91%,73.2%,101%,93.3%,98.3%,114%
C=C[Si](OC(C)=O)(OC(C)=O)OC(C)=O,116%,98.7%,85.6%,118%,117%,99.4%,96.9%,96.8%,105%,99.5%,103%,101%,95.5%,109%,100%,91.6%,104%,116%,98.4%,104%
COC(=O)c1cccc(Br)c1,111%,121%,111%,111%,146%,108%,102%,98.7%,112%,101%,101%,115%,96.5%,107%,109%,86.4%,106%,97.2%,108%,118%
O=C1Cc2cc(O)ccc2O1,118%,96.6%,92.5%,106%,114%,106%,160%,101%,103%,98.9%,117%,104%,86%,107%,103%,107%,101%,101%,83.1%,108%
OC(c1ccccn1)C(O)c1ccccn1 (centres undefined),115%,96.8%,122%,108%,123%,102%,118%,102%,102%,103%,97.6%,106%,89.9%,99.3%,109%,102%,106%,95.6%,96%,113%
CN1C(=O)CN2CCc3ccccc3C2c2cc(Cl)ccc21 (centres undefined),119%,92.6%,94.3%,93.6%,93.7%,103%,105%,89.4%,112%,97.2%,89.7%,108%,96.1%,96.7%,103%,94.7%,91.5%,78.7%,94.7%,-89.5% (active)
COc1cc(C2c3cc4c(cc3C3OC(=O)C2C3CO)OCO4)cc(OC)c1OC (centres undefined),-41.5% (active),8.48% (active),50.3%,30.3%,57.9%,30.3%,3.2% (active),-7.04% (active),57%,12.1%,3.35% (active),-9.63% (active),53.4%,46.6%,19.7%,19.2%,-0.321% (active),29.7%,7.4% (active),49.4%

# — PubChem BioAssay (NCI)
